Results filed as inconclusive are left out. Calls of active or inactive are those of the source. Calls follow the shape of the dose curve; as a rule, active = well fitted curve in the direction sought with a large enough effect; inconclusive = small, poorly fitted or top-dose-only effect, or another doubt; inactive = no such curve, though single readings can be large; an effect the other way counts as inactive or inconclusive.
Assays:
[1] = HPAF-II 12hr Apoptosis Induction qHTS against the NCATS CANVASS Library (AID 1347358)
Text: (§1) Natural products and their derivatives continue to be wellsprings of nascent therapeutic potential. However, many laboratories have limited resources for biological evaluation, leaving their previously isolated or synthesized compounds largely or completely untested. To address this issue, the Canvass library of natural products was assembled (https://tripod.nih.gov/canvass), in collaboration with academic and industry researchers, for quantitative high-throughput screening (qHTS) across a diverse set of cell-based and biochemical assays. The pure (>85% purity by liquid chromatography/mass spectrometry [LC/MS]) Canvass library of 346 natural products were submitted by 45 academic laboratories and companies around the world. […] The library was formatted into 1536-well plates and evaluated in 50 qHTS (in an 11-pnt concentration series) bioassays with broad scope of disease-relevant mechanisms. The resulting data set from 50 different assays was then systematically analyzed to identify overall trends and specific natural products with interesting biological activities. […] The luminescence is proportional to the amount of caspase activity in the assay reaction. […]
(§2) Cancer Cell Apoptosis Assay 1. […] Luminescence signal was acquired via the ViewLux plate reader (PerkinElmer) using a clear filter, 20 second exposure and 2x binning settings.

[2] = HEK293 24hr Apoptosis Induction qHTS against the NCATS CANVASS Library (AID 1347359)
Text: as §1, §2

[3] = HPAF-II 18hr Apoptosis Induction qHTS against the NCATS CANVASS Library (AID 1347360)
In short: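 Apoptosis was scored as caspase-3/7 activity in HPAF-II pancreatic cancer cells treated 18 hours with an 11-point concentration series.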

[4] = HEK293 12hr Apoptosis Induction qHTS against the NCATS CANVASS Library (AID 1347361)
In short: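 Apoptosis in HEK293 was scored as caspase-3/7 luminescence following 12 h treatment with a compound concentration series in qHTS format.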

[5] = test system: NAD(P)H diaphorase (Clostridium kluyveri); experiment: Diaphorse counterscreen qHTS: Assay Interference Panel against the NCATS CANVASS Library (AID 1347362)
In short: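 Counterscreen for coupling-enzyme interference: resorufin fluorescence from resazurin/NADH turnover, read after 5 min at room temperature. Compounds were tested over an 11-point series after 15 min dark preincubation with diaphorase in PBS-Tween.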

[6] = target: Luciferin 4-monooxygenase (Photinus pyralis) (UniProt P08659); experiment: Firefly luciferase counterscreen qHTS: Assay Interference Panel against the NCATS CANVASS Library (AID 1347363)
In short: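 Luminescence inhibition readout: compounds (11-point qHTS) sat 15 min at room temperature with substrate mix (0.013 mM luciferin and ATP), then firefly luciferase was added and signal read 5 min later.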

[7] = KB-8-5-11 Cancer Cell Toxicity qHTS against the NCATS CANVASS Library (AID 1347364); details: KB-8-5-11 MDR cells viability, CellTiter-Glo, 72 h; at 46.1 µM (top of the series); also: nearly all actives have a fitted effect of over 75% in size
Text: Natural products and their derivatives continue to be wellsprings of nascent therapeutic potential. However, many laboratories have limited resources for biological evaluation, leaving their previously isolated or synthesized compounds largely or completely untested. To address this issue, the Canvass library of natural products was assembled (https://tripod.nih.gov/canvass), in collaboration with academic and industry researchers, for quantitative high-throughput screening (qHTS) across a diverse set of cell-based and biochemical assays. The pure (>85% purity by liquid chromatography/mass spectrometry [LC/MS]) Canvass library of 346 natural products were submitted by 45 academic laboratories and companies around the world. We collected pure natural products to circumvent deconvolution and structure elucidation due to time and resource limitations. The library was formatted into 1536-well plates and evaluated in 50 qHTS (in an 11-pnt concentration series) bioassays with broad scope of disease-relevant mechanisms. The resulting data set from 50 different assays was then systematically analyzed to identify overall trends and specific natural products with interesting biological activities. […]
Cancer Cell Toxicity qHTS protocol 1. […] Luminescence signal was acquired via the ViewLux plate reader (PerkinElmer) using a clear emission filter, 1 sec exposure, and 1x binning settings.

[8] = KB-3-1 Cancer Cell Toxicity qHTS against the NCATS CANVASS Library (AID 1347366); details: KB-3-1 viability, CellTiter-Glo luminescence, 72 h; at 46.1 µM (top of the series); also: nearly all actives have a fitted effect of over 75% in size
In short: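 Seed KB-3-1 cells at 500/well in DMEM with 10% FBS, add compounds, incubate 72 hr at 37C and 5% CO2, then add CellTiter-Glo and read luminescence after 10 minutes.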

[9] = qHTS for ATAD5 Agonist screened against the NCATS CANVASS Library (AID 1347367);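 also: luciferase reporter driven by ATAD5 which rises upon DNA damage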
In short: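 Step one plated reporter cells and let them acclimate 5hr. Step two pinned compounds with MMS as positive and 0.46% DMSO as negative control. After 16hr incubation, fluorescence viability then luminescence were read.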

[10] = MCF7 Cancer Cell Toxicity qHTS against the NCATS CANVASS Library (AID 1347369); details: MCF7 viability, ATP luminescence (CellTiter-Glo), 72 h; at 46 µM (top of the series)
In short: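 Cytotoxicity is measured by ATP content: MCF7 cells at 500 per well receive an 11-point compound series and, after 72 hr at 37C, are lysed with CellTiterGlo for luminescence.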

Measured: outcome

Chain of Luciferin 4-monooxygenase (Photinus pyralis) (P08659 whole entry, looked up): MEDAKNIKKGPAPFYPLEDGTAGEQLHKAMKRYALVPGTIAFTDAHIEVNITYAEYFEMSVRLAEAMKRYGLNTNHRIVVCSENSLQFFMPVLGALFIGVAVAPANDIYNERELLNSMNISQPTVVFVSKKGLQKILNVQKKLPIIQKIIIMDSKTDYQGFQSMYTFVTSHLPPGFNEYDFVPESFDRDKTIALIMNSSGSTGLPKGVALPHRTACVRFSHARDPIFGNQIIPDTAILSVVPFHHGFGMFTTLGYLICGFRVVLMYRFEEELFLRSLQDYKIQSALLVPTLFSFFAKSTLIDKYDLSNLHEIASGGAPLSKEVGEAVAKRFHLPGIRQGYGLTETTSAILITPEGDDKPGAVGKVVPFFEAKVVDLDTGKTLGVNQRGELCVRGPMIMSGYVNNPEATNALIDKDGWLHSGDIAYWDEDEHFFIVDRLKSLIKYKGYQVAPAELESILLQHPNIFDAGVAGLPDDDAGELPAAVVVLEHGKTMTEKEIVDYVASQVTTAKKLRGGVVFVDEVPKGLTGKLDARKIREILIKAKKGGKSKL

CN1CCC[C@@H]1c1cccnc1
inactive: all assays above
